Results published in PubChem BioAssay (NCI).
The panel holds about 83,000 compounds, 20% with a hit somewhere; the sample as a whole holds those more often.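 How to read the values: 0–100, growth inhibition (40 = 60% inhibited); 0, no net growth; -100 to 0, cell death (-40 = 40% of starting cells died; -100 = all dead).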 A number with no mark means an inactive call. The source made the active and inactive calls. The calls were made as follows: active = growth percent below 10; inactive = the rest.

Test system: SF-295 CNS
Assay: NCI-60 one-dose screen, 48 h (100 = growth as untreated, 0 = no growth, -100 = all killed)
Conditions: 10 µM unless noted

Structure (SMILES)	growth
CCN(CC)c1ccc(/C=C2\Oc3ccc(O)c(I)c3C2=O)cc1	68.9%
CC1(c2ccc(Cl)cc2)OC(=O)CC(=O)O1	120%
Cc1csc(NC(c2ccccc2)c2c(C)nc3ccccn23)n1 (centres undefined)	87.1%
COc1cc(-c2nc(N=Nc3c(O)[nH]c4ccc(Br)cc34)[nH]c(=O)c2C#N)cc(OC)c1OC	91.1%
O=C1/C(=C/c2ccc(Cl)cc2)CN(C(=O)CCN2CCC(=NO)CC2)C/C1=C\c1ccc(Cl)cc1	-76.3% (active)
Cc1ccc(-c2cc3nc(C(Cl)Cl)nc(-c4ccccc4C)n3n2)cc1	77.3%
Nc1cccc(-c2nc3sccn3c2-c2ccnc(NCCNS(=O)(=O)c3ccc(C(F)(F)F)cc3)n2)c1	46.6%
FC(F)(F)c1cccc(-c2cn3c(ccc4ccccc43)n2)c1	88.5%
CCCCCCN1CSC(=S)N(CCCCCC)C1	98.2%
Oc1ccc2cc(Br)ccc2c1-c1c(O)ccc2cc(Br)ccc12	76.5%
C=C(C)[C@@H]1C[C@H](O)Cc2cc(F)ccc2N1	116%
NC1=NC(SCc2ccccc2CCl)c2ncn(Cc3ccccc3CCl)c2N1 (centres undefined)	101%
COc1ccc(C(=O)c2cc(OC)c(OC)c(OC)c2OC)cc1O	33.3%
CNc1ccc(Br)c2c1C(=O)c1ccccc1C2=O	110%
Cc1cc(N/N=C/c2nc(-c3ccccc3)oc2C)c2cc(Br)ccc2n1	95%
CC(C)(C)n1cc(-c2ccnc(NCCCNS(=O)(=O)c3ccccc3)c2)c(-c2cccc(O)c2)n1	35.1%
O=C1Nc2ccc(Cl)cc2C12Nc1cc(Cl)ccc1S2 (centres undefined)	106%
O=C1/C(=C/c2ccccc2)CN(C(=O)CCN2CCC(=NO)CC2)C/C1=C\c1ccccc1	-10.5% (active)
O=[N+]([O-])c1cccc(-c2nc3sccn3c2-c2ccnc(NCCCNS(=O)(=O)c3ccc(Cl)cc3)n2)c1	37.2%
Cc1ccc(S(=O)(=O)Nc2c(Br)cc(Br)cc2C(N)=O)cc1	97.3%

Structure (SMILES)	growth
CN(C[C@H]1Cc2c(cccc2N2CCN(Cc3ccccn3)CC2)CN1)[C@H]1CCCc2cccnc21	43.4%
CC(C)(C)OC(=O)NC(CSCc1ccccc1)C(=O)ON1C(=O)CCC1=O (centres undefined)	124%
COc1ccc(-c2ccc(-c3ccc(C(=N)N)s3)s2)cc1Cl	10.8%
O=[N+]([O-])c1ccc(C(c2ccccc2)c2ccccc2)cc1	88.7%
CCN(CC)c1ccc2[nH]c3c(C(N)=O)cc(=O)c(=O)c=3oc2c1	-9.14% (active)
CCNc1nc(S(=O)(=O)CC)nc2ccccc12	105%
CCC(=O)Oc1ccc(/C(=C(/C)Cc2cccc(OC)c2)c2ccc(OCCN(C)C)cc2)cc1	99.2%
Nc1nc(-c2ccccc2)c(CCCOc2ccc(NC(=O)CBr)cc2)c(=O)[nH]1	117%
CN(C)CCOC(=O)Nc1ccccc1Cl	114%
c1ccc(-c2nnc(-c3ccccn3)s2)nc1	100%
COc1ccc(-c2nc(N3CCCC3=O)sc2Br)cc1OC	93.5%
C=C1CCC2C3(C)COC(c4c(OC)cccc4OC)OC3CCC2(C)C1C/C=C1/C(=O)OCC1O (centres undefined)	85.1%
c1cc2[nH]ncc2cc1-c1nc2ccc3[nH]ncc3c2c2c1CCC2	80.6%
COc1ccc2c(c1)[nH]c(=O)c1c3cc(OC)ccc3cn21	-18% (active)
NC(N)=Nc1nc2ccccc2o1	112%
Nc1ccc(C(=O)CSc2nc3ccccc3[nH]2)cc1	98.1%
CC(C)(C)n1cc(-c2ccnc(NCCCNS(=O)(=O)c3ccc(F)cc3)c2)c(-c2cccc(O)c2)n1	26.8%
COc1ccccc1CNCCCN1C(=O)c2ccc3c4c(ccc(c24)C1=O)C(=O)N(CCCNCCCCNCCCN)C3=O	1.52% (active)
O=C(CCl)N(C1CCCCC1)C1CCCCC1	98.3%
